Our source for the Tm shift relative to glycine control values is PubChem BioAssay AID1259313 (Sanford-Burnham Center for Chemical Genomics, 2017).

Out of some 340,000 compounds screened, about 8,500 (2.5%) were called active. The full list was thinned out, with actives kept by preference. A number with no mark means an inactive call.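 Rule for the calls: active = melting temperature shift of at least 10% of the positive control shift, at one fixed dose; inactive = the rest.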

This assay concerns Glutamate receptor ionotropic, NMDA 3A (GRIN3A) ligand-binding domain. In words: NR3A LBD thermal stabilization by compounds – biophysical, differential scanning fluorimetry, uHTS, primary screen (AID 1259313). The note with it: at 25 µM, stronger effect = higher value, 0% = protein alone, 100% = glycine-bound protein. (Differential scanning fluorimetry follows unfolding on heating by fluorescence.)
Consider `CCOC(=O)NNc1cc(C(F)(F)F)ccn1`, for which the Tm shift relative to glycine control was 0%.
Under `O=C(Nc1c(Br)cc2c(c1Br)Cc1ccccc1-2)C(F)(F)F` stands 11.5% (active); under `Cc1ccc(C(=O)NNC(=O)c2ccc3c(c2)OCCO3)cc1`, 1.65%.
In the case of `O=C(Oc1ccc(F)cc1)N1CCOCC1` it was 1.08%; in that of `CN(C)S(=O)(=O)Oc1ccccc1C(=O)Nc1ccccc1Cl`, -0.92%.
In the case of `COc1cccc(CNS(=O)(=O)c2ccc3c(c2)CC(C)N3C(C)=O)c1` (stereo unspecified) it was 2.23%; in that of `CC(C)(C)c1cc2cccnc2n1Cc1ccccc1`, -1.7%.
In the case of `COC(=O)C(C)Oc1ccc2c(c1)O/C(=C\c1cccc(Br)c1)C2=O` (stereo unspecified), the Tm shift relative to glycine control was -2.66%.
`Cc1nc(COc2cc3oc(=O)cc(C)c3cc2Cl)cs1`: the Tm shift relative to glycine control was -0.26%.
In the case of `O=C(Nc1ccccc1)c1ccc2nsnc2c1`, the Tm shift relative to glycine control was 1.64%.
With `CC(C)NC(=O)c1ccccc1S(=O)c1ccccc1C#N` (stereo unspecified), the Tm shift relative to glycine control is -0.24%.
Consider `O=C(Cn1cnc2c(OCc3ccccc3)ncnc21)NCc1nc2ccccc2[nH]1`, for which the Tm shift relative to glycine control is -0.08%.
In the case of `Cc1[nH]nc(-c2ccc(OCc3cnn(-c4ccccc4)c3)cc2O)c1Oc1ccc(Cl)cc1` it was 22.7% (active); in that of `CC(=O)CSc1nnc(CSc2ncccn2)n1C1CCCCC1`, -1.13%.
Take `NS(=O)(=O)c1ccc(NS(=O)(=O)/C=C/c2ccccc2)cc1`: the Tm shift relative to glycine control was -15.1%.
Under `CN1CCC(=NNC(=O)c2ccc(N(Cc3ccc(Cl)cc3)S(C)(=O)=O)cc2)CC1` stands -7.94%; under `C=CCNC(=O)c1ccccc1NC(=O)c1ccc(Cl)c(S(=O)(=O)Nc2cccc(C)c2C)c1`, 16% (active); under `CC(C)CCNC(=O)CN(C(=O)Cn1nnc(-c2ccc(F)cc2)n1)C1CCCC1`, -0.75%.
Turning to `C=CCn1cnc2scc(-c3ccccc3)c2c1=O`, the Tm shift relative to glycine control was 5.11%.
In the case of `Cc1c(C(=O)Nc2cccc(S(=O)(=O)N3CCOCC3)c2)oc2ccccc12` it was -5.92%; in that of `O=C(N/N=C/c1ccc([N+](=O)[O-])o1)c1cn(-c2ccccc2)nc1-c1ccc(F)cc1`, 57.3% (active).
Under `Cc1c(C(=O)Nc2ccccc2Cl)oc2ccc(S(=O)(=O)N3CCC4(CC3)OCCO4)cc12` stands -0.83%; under `N#CCc1c[nH]c2ccc([N+](=O)[O-])cc12`, 14% (active); under `COC(=O)c1c(NC(C)=O)sc(C(=O)Nc2ccccc2OC)c1C`, -3.42%.
In the case of `O=C(COC(=O)c1ccc2ncsc2c1)Nc1ccc(Cl)cc1` it was -0.85%.
With `O=C(Nc1ccc2nc3n(c(=O)c2c1)CCCC3)c1ccc(Cl)nc1`, the Tm shift relative to glycine control was -1.29%.
For the molecule `COc1ccc(S(=O)(=O)N/N=C\c2ccc(OC)c(COc3ccc(C)cc3[N+](=O)[O-])c2)cc1`, the Tm shift relative to glycine control was 7.36%.
Under `Cc1cccc(C=CC(=O)c2ccc(Cl)cc2)c1` stands 4.44%; under `COc1cccc(CC2(CO)CCCN(Cc3ccc(OC(F)F)cc3)C2)c1` (stereo unspecified), 25.6% (active).
In the case of `CC1=NCCN1S(=O)(=O)c1cccc([N+](=O)[O-])c1` it was 0.43%; in that of `O=C(/C=C\c1ccc2c(c1)OCO2)NC1(C(=O)Nc2ccc3c(c2)OCCO3)CCCCC1`, -13.2%; in that of `Cc1ccc(S(=O)(=O)NNC(=O)Nc2cccc3ccccc23)cc1`, 1.46%.
As for `Cc1ccc(Cl)c(OCC(=O)NN2CCN(C)CC2)c1`, the Tm shift relative to glycine control is -1.17%.
Turning to `Cc1ccc(C(=O)NC2CCCC(C)C2C)cc1S(=O)(=O)N1CCCCC1` (stereo unspecified), the Tm shift relative to glycine control is 20.8% (active).
Regarding `CC(Oc1ccc(-c2ccccc2)c(F)c1)c1ccn(S(=O)(=O)c2cccc3ccccc23)n1` (stereo unspecified), the Tm shift relative to glycine control is 1.41%.
For the molecule `CCC(C)(C)NC(=O)CN(C(=O)CCC(=O)Nc1nccs1)c1ccc2c(c1)OCO2`, the Tm shift relative to glycine control is -1.69%.
Under `CC(C)c1ccc(Nc2nnc(SCC(=O)c3nnc(-c4ccccc4)o3)s2)cc1` stands 19.9% (active); under `CC(=O)Nc1ccc(NC(=O)CCN2C(=O)C3CC=CCC3C2=O)cc1` (stereo unspecified), -1.24%; under `NS(=O)(=O)c1cc(C(=O)NCCOc2ccccc2)c(Cl)cc1Cl`, -0.6%.
On to `CC(C)(C)n1nc2c(c1NC(=O)c1ccc(S(=O)(=O)N3CCCC3)cc1)CS(=O)C2` (stereo unspecified), for which the Tm shift relative to glycine control is 0.18%.
`Cc1nc2ccccc2nc1N/N=C/c1ccc(O)cc1O`: the Tm shift relative to glycine control was 34.3% (active).
With `CCNC(=O)CCc1nc(-c2ccc(C(C)(C)C)cc2)no1`, the Tm shift relative to glycine control is 2.39%.
In the case of `CSc1ncccc1C(=O)Nc1ccc2c(c1)OCO2` it was -2.2%.
Under `CC12CCC(C(=O)N(c3cccc(Cl)c3)C1=O)C2(C)C` (stereo unspecified) stands 18.6% (active); under `O=C(NCCCN1CCOCC1)c1cc2c(s1)CCC2`, 1.5%; under `COc1ccc(/C=N/Nc2ccccc2C(=O)O)cc1`, -10.2%.
